# Measurements taken from publication PMC7862700, “An all-to-all approach to the identification of sequence-specific readers for epigenetic DNA modifications on cytosine”.
# What was measured:
# Test in all cases: DAPPL (digital affinity profiling via proximity ligation, sequencing); 10 mM Tris-HCl pH 7.5, 50 mM NaCl, 1 mM DTT, 4% glycerol, room temperature, 30 min; GST-TFs on glutathione beads, 16-mer random dsDNA library, 0.1% formaldehyde crosslink after washing; high values mean tight binding
# FEV = biological target: T1, FEV (Homo sapiens, UniProt Q99581 1-238); conditions: protein: recombinant; tags: N-terminal GST; dsDNA, one strand shown
# T1 sequence: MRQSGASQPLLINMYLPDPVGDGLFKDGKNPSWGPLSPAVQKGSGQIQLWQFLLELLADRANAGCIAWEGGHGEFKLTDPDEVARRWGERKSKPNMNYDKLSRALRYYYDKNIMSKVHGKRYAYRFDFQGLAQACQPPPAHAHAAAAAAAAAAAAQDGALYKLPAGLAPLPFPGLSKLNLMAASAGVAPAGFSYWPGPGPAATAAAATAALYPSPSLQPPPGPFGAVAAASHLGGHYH
# Procedure, shortened: (§1)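 Each value of binding signal is a hexamer's read frequency for a factor divided by the same hexamer's frequency in the tag-only sample. Barcoded, bead-captured GST fusions of human transcription factors made in yeast were pooled with that sample and incubated with 200 nmole of a random double-stranded 16-mer DNA library in Tris/NaCl/DTT/glycerol buffer at room temperature for 30 min. Washing, 0.1% formaldehyde crosslinking, proximity ligation, PCR and Illumina NextSeq500 sequencing followed.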
# ETV5 = ETV5 (Homo sapiens, UniProt P41161 1-510); conditions: protein: recombinant; tags: N-terminal GST; dsDNA, one strand shown
# Chain of ETV5 (P41161 whole entry): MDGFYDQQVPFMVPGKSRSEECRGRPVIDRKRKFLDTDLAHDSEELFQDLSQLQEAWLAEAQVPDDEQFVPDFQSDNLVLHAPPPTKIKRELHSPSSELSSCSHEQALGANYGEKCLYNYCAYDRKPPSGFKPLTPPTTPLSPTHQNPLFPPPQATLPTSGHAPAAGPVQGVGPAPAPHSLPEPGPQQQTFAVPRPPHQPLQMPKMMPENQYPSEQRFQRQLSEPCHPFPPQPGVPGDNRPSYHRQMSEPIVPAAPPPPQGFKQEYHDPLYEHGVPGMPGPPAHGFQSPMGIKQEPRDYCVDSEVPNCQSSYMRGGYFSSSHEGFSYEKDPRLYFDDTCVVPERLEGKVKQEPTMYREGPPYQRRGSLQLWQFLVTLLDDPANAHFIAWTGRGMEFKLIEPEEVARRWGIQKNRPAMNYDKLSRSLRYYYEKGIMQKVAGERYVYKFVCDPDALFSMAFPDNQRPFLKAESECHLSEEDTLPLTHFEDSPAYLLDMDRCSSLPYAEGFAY
# Procedure, shortened: as §1
# HSF1 = HSF1 (Homo sapiens, UniProt Q00613 1-529); conditions: protein: recombinant; tags: N-terminal GST; chain copies: 3; dsDNA, one strand shown
# Chain of HSF1 (Q00613 whole entry): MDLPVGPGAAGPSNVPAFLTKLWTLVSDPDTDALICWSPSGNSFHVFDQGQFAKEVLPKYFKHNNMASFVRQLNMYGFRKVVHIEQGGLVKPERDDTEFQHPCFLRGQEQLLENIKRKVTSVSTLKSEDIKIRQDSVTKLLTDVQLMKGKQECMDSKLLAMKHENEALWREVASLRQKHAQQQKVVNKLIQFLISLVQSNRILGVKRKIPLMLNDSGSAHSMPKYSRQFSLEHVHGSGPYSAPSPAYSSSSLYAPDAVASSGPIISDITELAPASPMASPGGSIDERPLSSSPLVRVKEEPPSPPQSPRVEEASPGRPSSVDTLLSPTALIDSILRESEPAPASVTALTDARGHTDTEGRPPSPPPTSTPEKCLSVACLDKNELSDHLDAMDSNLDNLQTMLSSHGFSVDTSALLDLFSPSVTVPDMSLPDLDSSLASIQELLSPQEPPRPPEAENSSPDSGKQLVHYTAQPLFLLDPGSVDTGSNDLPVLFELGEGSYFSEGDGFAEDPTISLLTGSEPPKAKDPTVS
# Procedure, shortened: as §1
# SPIC = biological target: T2, SPIC (Homo sapiens, UniProt Q8N5J4 1-248); conditions: protein: recombinant; tags: N-terminal GST; dsDNA, one strand shown
# T2 sequence: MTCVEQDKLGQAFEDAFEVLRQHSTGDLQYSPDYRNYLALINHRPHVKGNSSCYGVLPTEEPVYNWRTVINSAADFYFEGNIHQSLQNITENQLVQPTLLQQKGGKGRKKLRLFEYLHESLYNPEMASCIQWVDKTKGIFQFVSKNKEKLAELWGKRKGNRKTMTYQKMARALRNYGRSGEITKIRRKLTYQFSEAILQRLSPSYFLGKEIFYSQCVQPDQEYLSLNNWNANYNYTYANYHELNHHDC
# Procedure, shortened: as §1
# ELF4 = ELF4 (Homo sapiens, UniProt Q99607 1-663); conditions: protein: recombinant; tags: N-terminal GST; dsDNA, one strand shown
# Chain of ELF4 (Q99607 whole entry): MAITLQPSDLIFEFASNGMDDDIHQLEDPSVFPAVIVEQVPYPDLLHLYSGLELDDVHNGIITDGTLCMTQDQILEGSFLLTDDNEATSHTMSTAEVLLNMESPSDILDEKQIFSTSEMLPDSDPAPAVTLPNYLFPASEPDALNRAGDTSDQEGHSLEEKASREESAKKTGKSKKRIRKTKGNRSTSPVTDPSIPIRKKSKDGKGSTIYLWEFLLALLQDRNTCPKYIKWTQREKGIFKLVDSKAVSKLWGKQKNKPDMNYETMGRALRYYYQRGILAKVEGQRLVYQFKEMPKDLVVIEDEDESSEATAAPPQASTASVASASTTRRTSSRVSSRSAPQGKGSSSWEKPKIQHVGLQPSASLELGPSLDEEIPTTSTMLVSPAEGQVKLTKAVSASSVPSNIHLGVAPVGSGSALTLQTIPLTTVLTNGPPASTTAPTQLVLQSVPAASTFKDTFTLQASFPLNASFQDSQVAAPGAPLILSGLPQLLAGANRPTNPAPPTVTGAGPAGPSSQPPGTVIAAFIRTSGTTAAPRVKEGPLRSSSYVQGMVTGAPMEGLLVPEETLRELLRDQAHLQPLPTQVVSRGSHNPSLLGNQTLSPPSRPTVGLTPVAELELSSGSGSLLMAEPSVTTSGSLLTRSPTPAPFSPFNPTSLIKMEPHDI
# Procedure, shortened: as §1
# ELK4 = biological target: T3, ELK4 (Homo sapiens, UniProt P28324-2 1-405); conditions: protein: recombinant; tags: N-terminal GST; dsDNA, one strand shown
# T3 sequence: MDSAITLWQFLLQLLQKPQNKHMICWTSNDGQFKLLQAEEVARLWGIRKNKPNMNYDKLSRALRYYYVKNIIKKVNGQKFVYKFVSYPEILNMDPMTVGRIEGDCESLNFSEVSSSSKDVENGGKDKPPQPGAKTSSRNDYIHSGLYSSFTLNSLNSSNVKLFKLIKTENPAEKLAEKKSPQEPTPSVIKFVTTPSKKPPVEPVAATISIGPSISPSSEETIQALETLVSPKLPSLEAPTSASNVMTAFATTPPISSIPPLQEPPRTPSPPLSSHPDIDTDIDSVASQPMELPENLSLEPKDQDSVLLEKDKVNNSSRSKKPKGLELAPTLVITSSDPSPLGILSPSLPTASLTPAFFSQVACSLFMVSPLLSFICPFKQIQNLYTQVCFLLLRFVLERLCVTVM
# Procedure, shortened: as §1
# ETV2 = biological target: T4, ETV2 (Homo sapiens, UniProt O00321 1-342); conditions: protein: recombinant; tags: N-terminal GST; dsDNA, one strand shown
# T4 sequence: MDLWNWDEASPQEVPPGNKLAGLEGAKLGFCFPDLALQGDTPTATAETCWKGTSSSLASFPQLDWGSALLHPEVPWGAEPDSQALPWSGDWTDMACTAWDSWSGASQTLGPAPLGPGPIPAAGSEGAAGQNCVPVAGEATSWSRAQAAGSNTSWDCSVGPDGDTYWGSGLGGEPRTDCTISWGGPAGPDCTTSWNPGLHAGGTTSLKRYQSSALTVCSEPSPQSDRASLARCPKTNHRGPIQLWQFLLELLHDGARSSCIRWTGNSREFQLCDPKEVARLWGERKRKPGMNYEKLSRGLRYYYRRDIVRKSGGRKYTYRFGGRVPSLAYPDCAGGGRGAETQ
# Procedure, shortened: as §1
# ELF3 = biological target: T5, ELF3 (Homo sapiens, UniProt P78545 1-371); conditions: protein: recombinant; tags: N-terminal GST; dsDNA, one strand shown
# T5 sequence: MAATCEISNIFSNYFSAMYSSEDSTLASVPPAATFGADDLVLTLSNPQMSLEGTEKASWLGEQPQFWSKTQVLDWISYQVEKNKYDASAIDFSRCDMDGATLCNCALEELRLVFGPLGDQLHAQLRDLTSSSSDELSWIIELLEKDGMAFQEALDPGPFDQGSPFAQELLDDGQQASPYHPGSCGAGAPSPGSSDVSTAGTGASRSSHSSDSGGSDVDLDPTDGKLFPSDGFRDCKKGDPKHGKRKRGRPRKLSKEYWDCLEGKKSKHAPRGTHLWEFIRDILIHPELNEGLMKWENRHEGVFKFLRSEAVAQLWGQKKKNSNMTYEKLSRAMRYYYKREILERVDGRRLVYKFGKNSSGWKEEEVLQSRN
# Procedure, shortened: as §1
# CRX = CRX (Homo sapiens, UniProt O43186 1-299); conditions: protein: recombinant; tags: N-terminal GST; dsDNA, one strand shown
# Chain of CRX (O43186 whole entry): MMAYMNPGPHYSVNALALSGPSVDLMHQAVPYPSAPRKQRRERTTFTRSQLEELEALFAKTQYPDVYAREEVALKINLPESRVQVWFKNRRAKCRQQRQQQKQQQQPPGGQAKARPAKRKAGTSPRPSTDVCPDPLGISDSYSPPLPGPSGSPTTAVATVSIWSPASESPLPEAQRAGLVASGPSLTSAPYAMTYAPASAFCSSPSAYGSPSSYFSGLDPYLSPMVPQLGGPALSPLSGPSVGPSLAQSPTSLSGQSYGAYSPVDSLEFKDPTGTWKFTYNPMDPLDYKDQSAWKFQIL
# Procedure, shortened: as §1
# ETV1 = ETV1 (Homo sapiens, UniProt P50549 1-477); conditions: protein: recombinant; tags: N-terminal GST; dsDNA, one strand shown
# Chain of ETV1 (P50549 whole entry): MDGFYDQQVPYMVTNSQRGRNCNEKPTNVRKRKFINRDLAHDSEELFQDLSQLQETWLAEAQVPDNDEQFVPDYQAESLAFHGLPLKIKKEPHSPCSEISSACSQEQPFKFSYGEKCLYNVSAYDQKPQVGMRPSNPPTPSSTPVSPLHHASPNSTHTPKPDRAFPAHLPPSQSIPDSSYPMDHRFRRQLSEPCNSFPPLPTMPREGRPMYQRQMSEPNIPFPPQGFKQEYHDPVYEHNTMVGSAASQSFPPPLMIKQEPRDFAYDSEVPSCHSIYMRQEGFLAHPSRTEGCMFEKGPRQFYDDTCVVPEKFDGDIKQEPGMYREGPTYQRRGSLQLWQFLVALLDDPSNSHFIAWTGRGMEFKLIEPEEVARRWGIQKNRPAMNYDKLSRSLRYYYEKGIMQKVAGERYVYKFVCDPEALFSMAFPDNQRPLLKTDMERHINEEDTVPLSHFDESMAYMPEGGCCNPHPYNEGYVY
# Procedure, shortened: as §1
# ERF = biological target: T6, ERF (Homo sapiens, UniProt P50548 1-548); conditions: protein: recombinant; tags: N-terminal GST; dsDNA, one strand shown
# T6 sequence: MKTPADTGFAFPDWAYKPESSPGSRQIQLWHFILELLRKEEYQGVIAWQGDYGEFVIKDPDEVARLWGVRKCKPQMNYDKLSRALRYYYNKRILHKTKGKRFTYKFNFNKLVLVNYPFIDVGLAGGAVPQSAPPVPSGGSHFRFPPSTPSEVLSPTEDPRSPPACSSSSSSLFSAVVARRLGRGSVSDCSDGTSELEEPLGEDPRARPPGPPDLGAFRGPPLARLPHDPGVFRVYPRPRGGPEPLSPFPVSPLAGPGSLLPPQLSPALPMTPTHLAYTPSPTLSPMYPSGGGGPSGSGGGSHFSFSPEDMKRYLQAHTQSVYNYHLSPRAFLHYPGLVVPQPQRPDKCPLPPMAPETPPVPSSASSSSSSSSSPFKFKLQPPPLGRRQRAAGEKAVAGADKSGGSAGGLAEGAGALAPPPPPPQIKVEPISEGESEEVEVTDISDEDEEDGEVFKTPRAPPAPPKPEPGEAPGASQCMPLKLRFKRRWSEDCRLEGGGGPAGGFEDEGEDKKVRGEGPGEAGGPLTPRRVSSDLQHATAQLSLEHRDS
# Procedure, shortened: as §1
# ETV3L = biological target: T7, ETV3L (Homo sapiens, UniProt Q6ZN32 1-361); conditions: protein: recombinant; tags: N-terminal GST; dsDNA, one strand shown
# T7 sequence: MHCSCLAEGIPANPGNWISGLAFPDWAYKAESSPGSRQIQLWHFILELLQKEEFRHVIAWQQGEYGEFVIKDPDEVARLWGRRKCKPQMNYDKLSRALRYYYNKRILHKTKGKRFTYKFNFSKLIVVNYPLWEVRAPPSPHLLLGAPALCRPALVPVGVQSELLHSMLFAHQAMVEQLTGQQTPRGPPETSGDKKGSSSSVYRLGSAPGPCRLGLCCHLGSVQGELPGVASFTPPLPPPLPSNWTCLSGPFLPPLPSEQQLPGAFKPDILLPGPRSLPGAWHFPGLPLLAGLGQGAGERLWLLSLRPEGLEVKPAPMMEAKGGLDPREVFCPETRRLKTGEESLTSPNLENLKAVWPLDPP
# Procedure, shortened: as §1
# ETS2 = biological target: T8, ETS2 (Homo sapiens, UniProt P15036 1-469); conditions: protein: recombinant; tags: N-terminal GST; dsDNA, one strand shown
# T8 sequence: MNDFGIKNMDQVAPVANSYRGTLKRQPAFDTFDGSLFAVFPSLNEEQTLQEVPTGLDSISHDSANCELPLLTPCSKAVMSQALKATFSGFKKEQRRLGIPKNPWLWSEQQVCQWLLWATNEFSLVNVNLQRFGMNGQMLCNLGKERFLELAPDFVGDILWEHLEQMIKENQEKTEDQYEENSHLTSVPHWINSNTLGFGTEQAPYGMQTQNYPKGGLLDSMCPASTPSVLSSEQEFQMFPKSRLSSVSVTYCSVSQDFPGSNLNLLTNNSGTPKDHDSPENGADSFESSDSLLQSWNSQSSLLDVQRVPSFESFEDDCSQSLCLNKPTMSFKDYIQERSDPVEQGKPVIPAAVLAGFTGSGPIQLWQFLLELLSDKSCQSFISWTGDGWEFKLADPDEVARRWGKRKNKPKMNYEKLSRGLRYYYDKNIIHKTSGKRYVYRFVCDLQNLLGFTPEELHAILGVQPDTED
# Procedure, shortened: as §1
# SPDEF = biological target: T9, SPDEF (Homo sapiens, UniProt O95238 1-335); conditions: protein: recombinant; tags: N-terminal GST; dsDNA, one strand shown
# T9 sequence: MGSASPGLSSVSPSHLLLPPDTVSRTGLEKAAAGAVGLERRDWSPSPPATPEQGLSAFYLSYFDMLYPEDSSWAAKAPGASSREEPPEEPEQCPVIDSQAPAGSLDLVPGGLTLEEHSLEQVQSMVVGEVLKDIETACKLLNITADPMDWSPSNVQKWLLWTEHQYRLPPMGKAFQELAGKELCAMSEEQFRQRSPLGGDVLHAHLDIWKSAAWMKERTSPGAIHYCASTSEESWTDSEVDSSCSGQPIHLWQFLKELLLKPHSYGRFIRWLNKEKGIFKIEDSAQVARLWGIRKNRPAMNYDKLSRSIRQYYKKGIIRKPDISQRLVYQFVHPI
# Procedure, shortened: as §1
# ETV7 = biological target: T10, ETV7 (Homo sapiens, UniProt Q9Y603 1-341); conditions: protein: recombinant; tags: N-terminal GST; dsDNA, one strand shown
# T10 sequence: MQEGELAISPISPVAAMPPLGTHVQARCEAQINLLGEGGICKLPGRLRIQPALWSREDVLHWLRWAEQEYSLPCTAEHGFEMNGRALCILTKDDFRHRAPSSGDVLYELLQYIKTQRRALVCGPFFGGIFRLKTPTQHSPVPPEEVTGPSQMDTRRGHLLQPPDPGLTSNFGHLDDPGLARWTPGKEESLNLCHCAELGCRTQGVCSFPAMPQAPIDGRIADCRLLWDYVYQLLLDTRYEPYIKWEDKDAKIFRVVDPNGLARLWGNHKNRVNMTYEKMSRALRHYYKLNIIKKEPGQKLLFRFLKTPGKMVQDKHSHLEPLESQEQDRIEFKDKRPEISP
# Procedure, shortened: as §1
# ELF5 = biological target: T11, ELF5 (Homo sapiens, UniProt Q9UKW6-2 1-255); conditions: protein: recombinant; tags: N-terminal GST; dsDNA, one strand shown
# T11 sequence: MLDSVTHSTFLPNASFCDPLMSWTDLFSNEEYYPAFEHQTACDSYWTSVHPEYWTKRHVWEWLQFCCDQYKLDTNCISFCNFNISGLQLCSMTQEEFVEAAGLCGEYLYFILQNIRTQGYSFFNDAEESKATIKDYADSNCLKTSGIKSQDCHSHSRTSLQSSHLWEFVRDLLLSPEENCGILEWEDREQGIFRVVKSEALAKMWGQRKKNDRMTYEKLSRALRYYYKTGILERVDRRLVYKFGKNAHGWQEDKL
# Procedure, shortened: as §1
# ETV3 = biological target: T12, ETV3 (Homo sapiens, UniProt P41162-2 1-143); conditions: protein: recombinant; tags: N-terminal GST; dsDNA, one strand shown
# T12 sequence: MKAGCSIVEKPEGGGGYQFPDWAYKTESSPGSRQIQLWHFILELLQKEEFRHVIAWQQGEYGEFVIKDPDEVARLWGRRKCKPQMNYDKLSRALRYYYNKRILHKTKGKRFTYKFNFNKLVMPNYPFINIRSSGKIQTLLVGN
# Procedure, shortened: as §1
# ETV6 = ETV6 (Homo sapiens, UniProt P41212 1-452); conditions: protein: recombinant; tags: N-terminal GST; dsDNA, one strand shown
# Chain of ETV6 (P41212 whole entry): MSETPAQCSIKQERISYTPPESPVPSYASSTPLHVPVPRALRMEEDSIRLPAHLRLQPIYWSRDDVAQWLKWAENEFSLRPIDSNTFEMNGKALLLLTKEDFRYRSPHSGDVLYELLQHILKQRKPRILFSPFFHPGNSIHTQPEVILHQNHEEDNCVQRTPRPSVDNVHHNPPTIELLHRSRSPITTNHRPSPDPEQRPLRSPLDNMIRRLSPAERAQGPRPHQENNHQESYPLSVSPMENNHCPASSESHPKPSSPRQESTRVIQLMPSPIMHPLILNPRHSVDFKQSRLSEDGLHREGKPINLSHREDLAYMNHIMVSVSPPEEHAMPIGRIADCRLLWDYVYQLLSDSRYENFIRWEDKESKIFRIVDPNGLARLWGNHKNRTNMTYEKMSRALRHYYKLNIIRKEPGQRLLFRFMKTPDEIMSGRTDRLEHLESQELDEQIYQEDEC
# Procedure, shortened: as §1
sequence,measurement,setting,value
AACAAC,binding signal,FEV,"1.26 fold enrichment (6-mer frequency, TF over GST control)"
same,binding signal,ETV5,"1.24 fold enrichment (6-mer frequency, TF over GST control)"
same,binding signal,HSF1,"1.14 fold enrichment (6-mer frequency, TF over GST control)"
same,binding signal,SPIC,"1.2 fold enrichment (6-mer frequency, TF over GST control)"
same,binding signal,ELF4,"1.26 fold enrichment (6-mer frequency, TF over GST control)"
same,binding signal,ELK4,"1.27 fold enrichment (6-mer frequency, TF over GST control)"
same,binding signal,ETV2,"1.34 fold enrichment (6-mer frequency, TF over GST control)"
same,binding signal,ELF3,"1.31 fold enrichment (6-mer frequency, TF over GST control)"
same,binding signal,CRX,"1.04 fold enrichment (6-mer frequency, TF over GST control)"
same,binding signal,ETV1,"1.23 fold enrichment (6-mer frequency, TF over GST control)"
same,binding signal,ERF,"1.35 fold enrichment (6-mer frequency, TF over GST control)"
same,binding signal,ETV3L,"1.25 fold enrichment (6-mer frequency, TF over GST control)"
same,binding signal,ETS2,"1.33 fold enrichment (6-mer frequency, TF over GST control)"
same,binding signal,SPDEF,"1.27 fold enrichment (6-mer frequency, TF over GST control)"
same,binding signal,ETV7,"1.3 fold enrichment (6-mer frequency, TF over GST control)"
same,binding signal,ELF5,"1.28 fold enrichment (6-mer frequency, TF over GST control)"
same,binding signal,ETV3,"1.37 fold enrichment (6-mer frequency, TF over GST control)"
same,binding signal,ETV6,"1.35 fold enrichment (6-mer frequency, TF over GST control)"
